Source: PubChem BioAssay
APP 5UTR inh = APP translation inhibition. SH-SY5Y APP 5'UTR-luciferase reporter, luminescence. inhibition, % at 2 µM. 190,000 compounds, 0.82% hits. AID 1285;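 active means inhibition above a set limit, derived from the sample mean plus 3 SD, cut at about 45% in these data; inconclusive means one replicate passes the limit while the other fails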
KLF5 inhibitor = suppresses KLF5 promoter-driven expression; DLD-1 KLF5 promoter-luciferase reporter, luminescence; inhibition, % at 5 µM; 290,000 compounds, 0.23% hits; AID 1700;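 active means inhibition above a per-plate limit of that plate's mean compound inhibition plus 3 SD, cut at about 60% in these data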;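 further: 0% = DMSO wells and 100% = LY294002 at 200 µM; higher means less KLF5 promoter-driven luciferase light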
BaF3 parental = counter-screen for JAK2V617F inhibitors: parental Ba/F3 viability inhibitors; CellTiter-Glo ATP luminescence; inhibition, % at 5.6 µM; 220,000 compounds, 1.1% hits;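 active means inhibition above a per-campaign cutoff, the mean inhibition of all tested compounds plus 3 SD, cut at about 27% in these data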;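 further: 0% = DMSO wells and 100% = JAK Inhibitor I control wells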
IEC-6 tox = kills IEC-6 intestinal cells in KLF5 counter-screen. IEC-6 cytotoxicity, luminescence viability. inhibition, % at 5 µM. 290,000 compounds, 0.78% hits. AID 1825; in the data active means inhibition above about 22%;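 further: 0% = plate median of test compound wells and 100% = cytotoxic reference compound wells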
Ba/F3 V617F tox = loss of viability in JAK2V617F-driven Ba/F3 cells; Ba/F3 EpoR-JAK2V617F viability, ATP luminescence; inhibition, % at 5.6 µM; 220,000 compounds, 1.1% hits; AID 1446;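 active means inhibition above the campaign mean plus 3 SD over all tested compounds, cut at about 24% in these data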;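 further: cytokine-independent growth of Ba/F3 cells driven by EpoR plus mutant JAK2; 0% = DMSO-treated cells and 100% = JAK inhibitor I control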
aSyn 5UTR inh = 5' untranslated region of α-synuclein, MLPCN primary screen | alpha-synuclein 5'UTR reporter, inhibitor activity | inhibition, % (tested at 7.5 µM) | 300,000 compounds, 0.82% hits | AID 1813; in the data active means inhibition above about 60%; inconclusive means no clear call, values can overlap the other calls;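 further: H4 neuroglioblastoma cells stably carrying SNCA 5'UTR luciferase fusion; 0% = DMSO wells and 100% = positive control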
Starred values were filed as active, the others as inactive; ? = inconclusive; nt = no result shown. In the library only some 2.2% were active in any assay of this set; here they are far more common.

SMILES | APP 5UTR inh | KLF5 inhibitor | BaF3 parental | IEC-6 tox | Ba/F3 V617F tox | aSyn 5UTR inh
COc1ccc(/C=C2\SC(=S)N(CCCC(=O)N3CCCCC3CCO)C2=O)cc1 (configuration not stated) | nt | -3 | nt | -3 | nt | 68*
O=C1c2ccccc2S(=O)(=O)c2cc(N3CCOCC3)ccc21 | nt | nt | nt | nt | nt | 76*
CC1CCC(C(C)C)C(OC(=O)C[n+]2cc(-c3ccc(Cl)cc3)n3c2CCCCC3)C1 (configuration not stated) | -19 | 21 | 73* | 5 | 101* | -12
COc1cccc(NC(=S)N2CCN(S(C)(=O)=O)CC2)c1 | nt | -18 | nt | -4 | nt | nt
Fc1ccc2[nH]c3c(N4CCN(c5ccccc5)CC4)ncnc3c2c1 | 6 | -42 | 8 | -8 | -3 | 8
CN(C)c1ccc(/C=C/c2ccc3ccccc3n2)cc1 | nt | 105* | 22 | 21 | 15 | 89*
CC1(C)CC(N2CCN(c3ccccc3)CC2)=CC(=[N+]2CCCC2)C1 | -9 | -4 | 75* | 14 | 85* | -3
COC(=O)/C(=C\Nc1ccc(Oc2ccc(F)cc2F)nc1)NC(=O)c1ccccc1 | nt | -12 | 36* | 2 | 0 | -1
CN1/C(=C\C(=O)c2cccc(S(=O)(=O)N3CCCCC3)c2)C(C)(C)c2ccccc21 | -3 | 0 | -2 | 5 | -2 | -6
O=C(CCCNC(=O)c1ccc(Cl)cc1)NCc1ccccc1F | nt | -18 | nt | 2 | nt | 9
O=C1NC(NS(=O)(=O)c2ccccc2)(C(F)(F)F)C(=O)N1c1cccc(Cl)c1 (configuration not stated) | nt | 11 | nt | -8 | nt | 1
Cc1ccc(NC(=O)c2ccc3nsnc3c2)c(C)c1 | nt | -60 | nt | 9 | nt | -102
CCOc1ccc(NS(=O)(=O)c2ccc(C(=O)NNC(=O)c3ccccc3O)cc2)cc1 | nt | nt | nt | nt | nt | 15
CC(OC(=O)c1ccccc1Nc1ccc(SC(F)F)cc1)C(N)=O (configuration not stated) | 8 | 7 | 12 | 28* | 5 | 43
CN1/C(=C\C=N\NC(=O)c2ccccc2Br)C(C)(C)c2ccccc21 | 4 | -17 | 62* | 6 | 54* | 9
CCN(CC)S(=O)(=O)c1cccc(-c2n[nH]c(=S)n2/N=C/c2ccc(Br)cc2)c1 | 10 | -10 | 94* | -3 | 2 | 21
O=C(Nc1cc(S(=O)(=O)Nc2ccc(Cl)cc2)ccc1N1CCCCC1)c1ccc(F)cc1 | 0 | -10 | -1 | 3 | -3 | -3
COc1ccc(-c2nnc(SCc3ccc(C(=O)O)cc3)n2C)cc1OC | nt | -49 | nt | -1 | nt | 9
Cc1ccccc1Cn1cc(NC(=O)c2noc(C(C)C)c2[N+](=O)[O-])cn1 | nt | -28 | nt | -6 | nt | 106*
COc1ccc(-n2c(-c3ccccc3)c[n+]3c2CCC3)cc1 | nt | -25 | 63* | 2 | 75* | -10
Cc1ccc(C(=O)c2cc([N+](=O)[O-])ccc2N2CCCCC2)c(C)c1 | 96* | 37 | 87* | 89* | 88* | 69*
O=[N+]([O-])c1ccc(N2CCN(C(=S)Nc3cccc(F)c3)CC2)cc1 | -1 | -6 | 32* | 4 | 28* | 20
CCN1CCN(CCCNC(=O)c2ccc(/C=C3/Oc4ccccc4N(Cc4cccc(C)c4)C3=O)cc2)CC1 | nt | -10 | nt | -1 | nt | 101*
Cc1ccc(/C=N/NC(=O)c2cccc([N+](=O)[O-])c2)o1 | 62* | 6 | 6 | 1 | 3 | 14
COc1ccc(/C=C(\C#N)C(=O)N2COCC2(C)C)cc1 | nt | 8 | nt | 4 | nt | 1
SMILES | APP 5UTR inh | KLF5 inhibitor | BaF3 parental | IEC-6 tox | Ba/F3 V617F tox | aSyn 5UTR inh
COc1ccc(-c2cc(=O)c3ccccc3o2)cc1 | nt | nt | nt | nt | nt | -216
C[n+]1c2n(c3ccccc31)N=C(c1ccc(Br)cc1)CS2 | -16 | 6 | 71* | 1 | 66* | -22
Cc1cc(C(=O)N/N=C/c2ccc(N(C)C)cc2)c2ccccc2n1 | 46* | 22 | 9 | 22 | 8 | -23
CCOC(=O)c1c(C)nc2sc(C(N)=O)c(N)c2c1-c1ccc(OC)cc1 | 64* | -13 | -1 | 0 | -4 | 17
CCc1ccc(OCC(=O)NNC(=S)NC(=O)C2CCCCC2)c(Br)c1 | nt | -2 | nt | 2 | nt | -6
CCC(C)(C)NC(=O)CN(C(=O)CCC(=O)Nc1nccs1)c1ccc2c(c1)OCCO2 | nt | -8 | nt | -2 | nt | -35
COC(=O)c1c(NC(=O)C(C)C)sc(C(=O)N2CCOCC2)c1C | nt | 6 | nt | 1 | nt | -4
O=C(CN1CCN(c2ccccn2)CC1)Nc1ccc([N+](=O)[O-])cc1C(=O)Nc1ccccc1F | nt | -20 | nt | -8 | nt | 18
CN1C(=O)C(=O)/C(=C(/O)c2ccc(Br)cc2)C1c1ccccc1F (configuration not stated) | nt | 0 | nt | 6 | nt | 2
COc1ccccc1N(CC(=O)NCCN1CCOCC1)S(=O)(=O)c1ccccc1 | nt | -5 | nt | 8 | nt | 10
C(=N\Nc1nc(Nc2ccccc2)nc(Nc2ccccc2)n1)/c1cccnc1 | -6 | 7 | 12 | 29* | -1 | -23
C=CC(C)(C)c1c(O)c(CC=C(C)C)c(O)c2c(=O)c3ccc(O)c(O)c3oc12 | nt | nt | nt | nt | nt | 73*
CCOC(=O)c1sc(N/N=C/c2cc(Br)c(O)c(OC)c2)nc1C | nt | -24 | nt | 2 | nt | -43
Cc1nn(CCCC(=O)NCCc2ccc(Cl)cc2)c(=O)c2nn(-c3ccccc3)c(C)c12 | nt | -19 | nt | -9 | nt | 24
CSCCC(NC(=O)c1cccc(C)c1)C(=O)Nc1sccc1C(N)=O (configuration not stated) | nt | 11 | nt | 4 | nt | 12
C/C(=N\NC(=O)c1ccc(Cl)c(Cl)c1)c1ccc(Br)s1 | 52* | 21 | 4 | -8 | -3 | 91*
CC1=NNC(=O)C1C(c1ccccc1)C1C(=O)NN=C1C (configuration not stated) | -4 | -16 | 4 | -3 | -3 | 1
CCC(=O)NC1=C(Cl)C(=O)C(NC(=O)CC)=C(Cl)C1=O | nt | 1 | 2 | 73* | 8 | nt
CCCN(CCC)C(=O)C1CCN(c2cc(C)nc3c(-c4ccc(OC)c(OC)c4)c(C)nn23)CC1 | -10 | -58 | 40* | 0 | 0 | 2
O=C1NCCc2c1[nH]c1ccc([N+](=O)[O-])cc21 | -9 | 10 | 4 | -3 | 2 | 70*
Cc1ccccc1NC(=S)N=Nc1c(O)n(C)c2ccc(S(=O)(=O)N3CCOCC3)cc12 | 18 | -10 | 8 | 4 | 2 | 78*
COc1ccccc1NC(=O)c1nnn(CC(=O)Nc2ccccc2)c1N | -9 | -10 | 9 | 5 | 4 | -1
O=C(N/N=C/c1ccccc1Cl)c1n[nH]c2c1CCCC2 | -131 | -79 | 4 | 9 | 1 | 83*
CC1CC(C)(C)Nc2ccc(OC(=O)c3ccco3)cc21 (configuration not stated) | 30 | -11 | 6 | 9 | 4 | 70*
O=C1CC(NS(=O)(=O)c2cc(F)ccc2F)CN1c1ccc2c(c1)OCCO2 (configuration not stated) | nt | nt | nt | nt | nt | -3
COc1ccc(NC(=O)C(=O)NCC2CCCN2S(=O)(=O)c2ccc(C)cc2)cc1 (configuration not stated) | nt | nt | nt | nt | nt | 91*
O=C(CCC(F)(F)F)N1CCCC(N2CCN(c3cccc(Cl)c3)CC2)C1 (configuration not stated) | nt | -18 | nt | -3 | nt | -9
C/C(=N\NC(=O)c1cccc(Br)c1)c1ccccn1 | nt | 39 | nt | 12 | nt | 108*
